According to PubChem BioAssay (NCATS):
Several values for one entry are separate records, joined by “and”; a condition that tells them apart may be missing. Identical values can stand only once. Results filed as inconclusive are left out. Entries that show only a call come without a potency. Activity calls are given as the source filed them. Unless noted, calls come from the whole dose curve.

Key:
[1] = Cell Viability - BJ (AID 421); settings: BJ fibroblast viability, qHTS;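 note: potency is the fitted concentration of half-maximal effect; cells exposed to compound for 40 hours at 37 °C before readout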
Procedure, shortened: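 Cytotoxicity in human BJ foreskin fibroblasts is scored as loss of cellular ATP after a 40-hour exposure, measured by luciferase luminescence. Controls are DMSO and 100 uM tamoxifen.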

[2] = Cell Viability - NIH 3T3 (AID 541; active = well fitted curve in the direction sought with a large enough effect; an effect the other way counts as inactive or inconclusive;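 note: cells exposed to compound for 40 hours; nearly all actives have a fitted effect of over 25% in size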); settings: NIH 3T3 cell viability, qHTS; activity change, negative = cytotoxicity: at 92.2 µM (top of the series)
Procedure, shortened: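 Intracellular ATP (CellTiter-Glo luminescence, 20 min at room temperature) measured after 40 hr compound exposure at 37 °C of 1000 NIH 3T3 mouse fibroblasts/well in complete medium; AC50 derived by Hill-equation modelling of qHTS concentration-response curves.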

[3] = Cellular Toxicity (caspase-3) Jurkat (AID 655; active = well fitted curve in the direction sought with a large enough effect; an effect the other way counts as inactive or inconclusive;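 note: cells exposed to compound for 16 h at 37 °C before reading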); settings: Jurkat caspase-3 activation, luminescence; caspase-3 activation: at 92.2 µM (top of the series), DMSO = 0%, tamoxifen = 100%
Procedure, shortened: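 5000 Jurkat cells/well; compound 16 hr, 37 °C; Caspase-Glo 3/7 added, 20 min RT; luminescence read. Norm: DMSO = 0%, tamoxifen 100 uM = 100%. AC50, Hill model.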

[4] = Cell Viability - LYMP2-005 (AID 967; active = well fitted curve in the direction sought with a large enough effect; an effect the other way counts as inactive or inconclusive;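 note: cells exposed to compound for 24 h at 37 °C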); settings: LYMP2-005 lymphoblastoid cell viability; series mostly up to 92.2 µM
Procedure, shortened: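 Acute cytotoxicity is scored as a concentration-dependent drop in intracellular ATP in human lymphoblastoid LYMP2-005 cells after 24 h compound treatment. ATP is quantified by luciferase luminescence, and AC50 is derived by Hill-equation modelling.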

[5] = target: Glucocorticoid receptor (Homo sapiens) (UniProt P04150); assay: qHTS assay for small molecule agonists of glucocorticoid receptor signaling (AID 588532; active = well fitted curve in the direction sought with a large enough effect in the signal ratio, with a control signal flat; the % refers to the signal ratio); settings: HeLa MMTV-bla, beta-lactamase ratio, agonist, 18 h; stronger effect = higher value; percent of dexamethasone control, DMSO zero
Procedure, shortened: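 Stimulation of a glucocorticoid response element-driven beta-lactamase gene was measured in HeLa cells. Responses were scaled between DMSO basal and 0.1 uM dexamethasone, then fitted for half-maximal stimulation.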

[6] = target: Glucocorticoid receptor (Homo sapiens) (UniProt P04150); assay: qHTS assay for small molecule antagonists of glucocorticoid receptor signaling (AID 588533; active = well fitted inhibition curve with a large enough effect in the signal ratio, with a control signal flat, not every such curve was filed as active; the % refers to the signal ratio;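 note: cells stimulated with 2 nM dexamethasone as agonist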); settings: HeLa MMTV-bla, GRE beta-lactamase ratio, antagonist mode, 18 h; series mostly up to 76.8 µM
Procedure, shortened: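 Antagonist-mode qHTS: compound titrations added to GRE-bla HeLa cells, then dexamethasone 2 nM final; 18 h, 37 C. CCF4 FRET fluorescence normalized to dexamethasone and DMSO; IC50 from Hill fit.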

[7] = target: Peroxisome proliferator-activated receptor delta (Homo sapiens) (UniProt Q03181); assay: qHTS assay for small molecule agonists of peroxisome proliferator-activated receptor delta signaling (AID 588534); settings: HEK293T PPARdelta-UAS-bla, beta-lactamase ratio, 18 h; series mostly up to 76.7 µM
Procedure, shortened: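 Agonist-mode beta-lactamase reporter readout (CCF4 dye, 2 h at RT) after 18 h at 37 °C exposure to a titration; Hill-equation fitting gave EC50 and maximal response.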

[8] = qHTS assay for small molecule antagonists of peroxisome proliferator-activated receptor delta signaling (AID 588535; active = well fitted inhibition curve with a large enough effect in the signal ratio, with a control signal flat, not every such curve was filed as active; the % refers to the signal ratio;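 for max response: cells co-treated with a PPAR-delta agonist as stimulator during compound exposure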); settings: HEK293T PPARd-UAS-bla, beta-lactamase FRET ratio, 18 h; 460 nm channel
Procedure, shortened: (§1)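 Inhibition of PPAR-delta response element-driven beta-lactamase expression is measured in HEK293T cells exposed to a compound titration series for 18 hrs at 37 C. Half-maximal inhibition comes from Hill equation fitting.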

[9] = target: Peroxisome proliferator-activated receptor delta (Homo sapiens) (UniProt Q03181); assay: as above; settings: HEK293T PPARd-UAS-bla, beta-lactamase FRET ratio, 18 h; series mostly up to 76.7 µM
Procedure, shortened: as §1

[10] = target: Peroxisome proliferator-activated receptor gamma (Homo sapiens) (UniProt P37231); assay: qHTS assay for small molecule antagonists of peroxisome proliferator-activated receptor gamma signaling (AID 588537; active = well fitted inhibition curve with a large enough effect in the signal ratio, with a control signal flat, not every such curve was filed as active; the % refers to the signal ratio;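 note: reporter cells co-stimulated with 50 nM rosiglitazone agonist during compound treatment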); settings: HEK293 PPARg-UAS-bla, beta-lactamase ratio, antagonist mode; series mostly up to 76.8 µM
Procedure, shortened: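 Compounds are tested as concentration series for inhibition of rosiglitazone-driven (50 nM) reporter expression in GeneBLAzer PPAR-gamma-UAS-bla HEK293 cells. After 16 h at 37 C, CCF4 substrate is added for 2 h at room temperature and blue/green fluorescence is measured.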

[11] = qHTS assay for small molecule activators of the p53 signaling pathway (AID 651743; active = well fitted activation curve with a large enough effect in the signal ratio, not every such curve was filed as active; the % refers to the signal ratio); settings: HCT-116 p53RE-bla, beta-lactamase FRET ratio, 16 h; activation: stronger effect = higher value
Procedure, shortened: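 Agonist-mode quantitative HTS in HCT-116 cells carrying a p53-response-element beta-lactamase reporter; 16 h compound treatment at 37 C, then FRET substrate loading for 2 h at room temperature and fluorescence read.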

[12] = qHTS assay for small molecule activators of the nuclear factor-kappa B (NF-kB) signaling pathway (AID 651749; active = well fitted activation curve with a large enough effect in the signal ratio; the % refers to the signal ratio); settings: NF-kB-bla ME-180 cells, beta-lactamase FRET ratio, 16 h; stronger effect = higher value
Procedure, shortened: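 Human ME-180 cervical cells with an NF-kB-bla construct; compounds added via 23 nL pin transfer, DMSO as vehicle; incubation 16 hr. Reporter activity measured by FRET disruption.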

[13] = qHTS assay for small molecule disruptors of the mitochondrial membrane potential - 1 hr assay (AID 651754); settings: series mostly up to 92.2 µM; note: nearly all actives have a fitted effect of over 35% in size; note: potency is the fitted concentration of half-maximal effect
Procedure, shortened: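 Mitochondrial potential in living HepG2 cells after 1 hr compound treatment at 37C was read with Mito-MPS dye added for a further 30 min. Red aggregate and green monomer fluorescence were measured; loss of potential leaves dye as cytoplasmic monomers.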

[14] = qHTS assay for small molecule disruptors of the mitochondrial membrane potential - 5 hr assay (AID 651755); settings: JC-1-type ratio dye; series mostly up to 92.2 µM; note: nearly all actives have a fitted effect of over 40% in size; note: potency is the fitted concentration of half-maximal effect
Procedure, shortened: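 Seed HepG2 overnight, add compound, incubate 5 hr at 37C and 5% CO2, stain 30 min with Mito-MPS, then measure monomer (490/535 nm) and aggregate (540/590 nm) fluorescence.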

[15] = Cell Viability - SH-SY5Y (AID 544; active = well fitted curve in the direction sought with a large enough effect; an effect the other way counts as inactive or inconclusive;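 note: cells exposed to compound for 40 hours; nearly all actives have a fitted effect of over 55% in size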); settings: SH-SY5Y neuroblastoma cell viability; viability change, negative = cytotoxic: at 92.2 µM (top of the series)
Procedure, shortened: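 Cytotoxicity measured via ATP-dependent luciferase luminescence (CellTiter-Glo) following 40 h, 37 °C exposure of 1500 SH-SY5Y cells per well. Concentration-response data were fitted with the standard Hill equation to give AC50.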

[16] = target: Bile acid receptor (Homo sapiens) (UniProt Q96RI1); assay: qHTS assay for small molecule antagonists of farnesoid X receptor signaling (AID 588526); settings: HEK293T FXR-UAS-bla, beta-lactamase ratio, antagonist mode; series mostly up to 76.7 µM
Procedure, shortened: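 Concentration-response titrations were fitted to the Hill equation for half-maximal inhibition and maximal response, with data normalised to 50 uM chenodeoxycholic acid and DMSO control wells. Cells: FXR-UAS-bla HEK293T, dialyzed FBS.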

[17] = target: Retinoic acid receptor RXR-alpha (Homo sapiens) (UniProt P19793); assay: qHTS assay for small molecule agonists of retinoid X receptor alpha signaling (AID 588544); settings: HEK293T RXRa-UAS-bla, beta-lactamase reporter, 18 h; series mostly up to 76.7 µM
[18] = target: Estrogen receptor (Homo sapiens) (UniProt P03372); assay: qHTS assay for small molecule antagonists of estrogen receptor alpha signaling (AID 588513; active = well fitted curve in the direction sought with a large enough effect in the signal ratio, with a control signal flat, not every such curve was filed as active; the % refers to the signal ratio); settings: ER-alpha-UAS-bla HEK293, beta-lactamase ratio, antagonist mode; series mostly up to 76.9 µM
Procedure, shortened: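 Fluorescence from CCF4 substrate after 2 h at room temperature gave reporter activity; cells had been exposed to compound and 0.5nM 17-beta-estradiol for 18 h at 37 C. Hill-equation fitting yielded IC50 and maximal response.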

[19] = target: Estrogen receptor (Homo sapiens) (UniProt P03372); assay: qHTS assay for small molecule agonists of estrogen receptor alpha signaling (AID 588514); settings: ER-alpha-UAS-bla HEK293, beta-lactamase ratio, 18 h; series mostly up to 76.8 µM; note: nearly all actives have a fitted effect of over 70% in size
Procedure, shortened: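 EC50 and efficacy came from Hill fits of beta-lactamase reporter signal (CCF4 dye, 2 h at room temperature) scaled between DMSO and 20 nM 17-beta-estradiol. Agonist mode: HEK293 ER-alpha-UAS-bla cells in charcoal/dextran-stripped serum medium, 18 h compound exposure at 37 C.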

[20] = qHTS assay for small molecule agonists of the antioxidant response element (ARE) signaling pathway (AID 651741; active = well fitted activation curve with a large enough effect in the signal ratio; the % refers to the signal ratio); settings: HepG2 ARE-bla reporter, beta-lactamase FRET ratio, 16 h; series mostly up to 96 µM
Procedure, shortened: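 Reporter: beta-lactamase under ARE, stably in HepG2. Exposure: 16 h, 37 C, compounds delivered in DMSO by pin tool after 5 h cell preincubation. Readout: FRET substrate fluorescence after 2 h at RT.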

Chain of Glucocorticoid receptor (Homo sapiens) (P04150 whole entry, looked up): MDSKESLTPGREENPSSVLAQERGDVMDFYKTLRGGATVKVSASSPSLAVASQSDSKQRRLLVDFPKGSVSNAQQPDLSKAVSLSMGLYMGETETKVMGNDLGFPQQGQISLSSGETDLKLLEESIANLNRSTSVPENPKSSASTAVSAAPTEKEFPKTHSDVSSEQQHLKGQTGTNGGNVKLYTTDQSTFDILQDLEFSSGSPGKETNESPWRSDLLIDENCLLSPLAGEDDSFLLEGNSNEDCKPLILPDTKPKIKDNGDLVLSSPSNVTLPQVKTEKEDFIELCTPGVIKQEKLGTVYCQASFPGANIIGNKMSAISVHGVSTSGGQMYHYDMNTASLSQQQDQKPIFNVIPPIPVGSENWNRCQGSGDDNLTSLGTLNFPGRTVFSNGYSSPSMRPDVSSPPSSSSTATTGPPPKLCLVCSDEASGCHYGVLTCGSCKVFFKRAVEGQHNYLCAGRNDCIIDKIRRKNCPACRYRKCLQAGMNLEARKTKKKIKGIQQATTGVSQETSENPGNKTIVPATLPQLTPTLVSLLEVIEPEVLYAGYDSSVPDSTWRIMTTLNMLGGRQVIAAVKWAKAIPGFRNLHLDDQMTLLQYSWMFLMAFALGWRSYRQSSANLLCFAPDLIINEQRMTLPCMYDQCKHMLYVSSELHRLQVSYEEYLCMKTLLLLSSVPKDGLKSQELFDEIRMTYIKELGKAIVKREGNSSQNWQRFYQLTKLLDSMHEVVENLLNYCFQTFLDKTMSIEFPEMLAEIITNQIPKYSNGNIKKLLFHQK
Chain of Peroxisome proliferator-activated receptor gamma (Homo sapiens) (P37231 whole entry, looked up): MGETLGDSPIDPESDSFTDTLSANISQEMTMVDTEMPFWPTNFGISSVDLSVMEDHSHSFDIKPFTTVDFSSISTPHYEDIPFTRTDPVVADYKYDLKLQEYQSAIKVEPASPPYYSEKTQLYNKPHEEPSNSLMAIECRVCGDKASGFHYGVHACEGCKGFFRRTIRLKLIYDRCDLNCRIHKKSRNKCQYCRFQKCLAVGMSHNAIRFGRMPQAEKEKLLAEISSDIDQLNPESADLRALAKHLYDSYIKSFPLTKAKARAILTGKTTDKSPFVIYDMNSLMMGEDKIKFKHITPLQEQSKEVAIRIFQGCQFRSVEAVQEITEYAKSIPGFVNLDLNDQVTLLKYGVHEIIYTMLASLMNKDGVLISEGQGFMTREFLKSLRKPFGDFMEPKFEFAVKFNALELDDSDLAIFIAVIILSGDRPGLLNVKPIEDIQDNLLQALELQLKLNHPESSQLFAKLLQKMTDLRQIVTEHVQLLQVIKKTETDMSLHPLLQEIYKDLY
Chain of Peroxisome proliferator-activated receptor delta (Homo sapiens) (Q03181 whole entry, looked up): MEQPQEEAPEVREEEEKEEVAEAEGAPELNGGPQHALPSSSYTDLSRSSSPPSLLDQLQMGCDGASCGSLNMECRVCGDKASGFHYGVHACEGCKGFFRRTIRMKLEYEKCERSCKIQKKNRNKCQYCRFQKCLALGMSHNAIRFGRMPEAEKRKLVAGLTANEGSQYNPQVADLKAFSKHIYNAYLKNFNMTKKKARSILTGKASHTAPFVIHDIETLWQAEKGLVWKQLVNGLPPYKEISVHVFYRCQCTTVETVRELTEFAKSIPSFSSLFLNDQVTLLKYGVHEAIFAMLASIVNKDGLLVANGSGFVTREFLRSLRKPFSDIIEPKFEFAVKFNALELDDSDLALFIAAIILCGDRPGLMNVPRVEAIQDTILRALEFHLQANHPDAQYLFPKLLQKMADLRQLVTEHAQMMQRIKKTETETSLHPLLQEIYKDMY
Chain of Estrogen receptor (Homo sapiens) (P03372 whole entry, looked up): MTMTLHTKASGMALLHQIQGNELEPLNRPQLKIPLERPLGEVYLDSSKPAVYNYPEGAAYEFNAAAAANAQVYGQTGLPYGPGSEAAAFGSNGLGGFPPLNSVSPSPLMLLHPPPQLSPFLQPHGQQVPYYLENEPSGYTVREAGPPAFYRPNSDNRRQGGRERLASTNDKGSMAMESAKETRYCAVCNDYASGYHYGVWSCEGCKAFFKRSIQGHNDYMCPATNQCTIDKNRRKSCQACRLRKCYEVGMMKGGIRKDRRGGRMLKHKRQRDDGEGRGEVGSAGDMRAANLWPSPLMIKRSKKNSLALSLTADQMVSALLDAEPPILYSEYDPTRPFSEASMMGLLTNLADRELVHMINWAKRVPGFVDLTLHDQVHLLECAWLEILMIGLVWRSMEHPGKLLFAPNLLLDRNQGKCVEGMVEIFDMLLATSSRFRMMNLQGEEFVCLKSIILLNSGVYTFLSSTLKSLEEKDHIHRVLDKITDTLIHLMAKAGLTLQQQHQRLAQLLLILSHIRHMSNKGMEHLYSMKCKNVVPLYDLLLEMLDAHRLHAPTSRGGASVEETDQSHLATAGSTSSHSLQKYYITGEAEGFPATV
Chain of Retinoic acid receptor RXR-alpha (Homo sapiens) (P19793 whole entry, looked up): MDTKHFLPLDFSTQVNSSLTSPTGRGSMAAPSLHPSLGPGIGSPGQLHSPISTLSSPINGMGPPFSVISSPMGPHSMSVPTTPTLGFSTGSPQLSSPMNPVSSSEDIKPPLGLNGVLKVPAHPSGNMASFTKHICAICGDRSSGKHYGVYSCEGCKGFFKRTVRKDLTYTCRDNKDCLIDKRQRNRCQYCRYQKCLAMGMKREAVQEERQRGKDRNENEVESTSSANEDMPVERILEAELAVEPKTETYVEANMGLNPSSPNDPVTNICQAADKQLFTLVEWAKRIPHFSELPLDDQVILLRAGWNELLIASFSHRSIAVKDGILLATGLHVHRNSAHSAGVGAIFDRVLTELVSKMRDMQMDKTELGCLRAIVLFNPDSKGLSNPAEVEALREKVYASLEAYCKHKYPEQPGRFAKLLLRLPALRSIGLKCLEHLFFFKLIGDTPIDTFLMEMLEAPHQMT
Chain of Bile acid receptor (Homo sapiens) (Q96RI1 whole entry, looked up): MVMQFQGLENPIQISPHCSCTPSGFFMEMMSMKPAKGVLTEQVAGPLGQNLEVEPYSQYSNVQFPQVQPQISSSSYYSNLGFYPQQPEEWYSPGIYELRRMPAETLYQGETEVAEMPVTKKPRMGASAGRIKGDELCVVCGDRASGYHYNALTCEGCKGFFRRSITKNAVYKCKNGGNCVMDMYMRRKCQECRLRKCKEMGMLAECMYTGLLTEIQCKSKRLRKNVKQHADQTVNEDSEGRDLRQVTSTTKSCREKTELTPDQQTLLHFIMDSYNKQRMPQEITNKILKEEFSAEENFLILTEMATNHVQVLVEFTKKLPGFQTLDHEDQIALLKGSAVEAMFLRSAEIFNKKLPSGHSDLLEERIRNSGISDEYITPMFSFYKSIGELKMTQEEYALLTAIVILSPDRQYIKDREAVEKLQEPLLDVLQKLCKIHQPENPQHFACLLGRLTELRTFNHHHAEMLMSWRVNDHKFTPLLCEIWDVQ

SMILES | Potency [1] | Potency [2] | caspase-3 activation [3] | Potency [4] | activation [5] | outcome [6] | outcome [7] | max response [8] | outcome [9] | Potency [10] | activation [11] | activation [12] | Potency [13] | Potency [14] | Potency [15] | outcome [16] | outcome [17] | Potency [18] | Potency [19] | Potency [20]
Cc1ccc(OP(=O)(Oc2ccc(C)cc2)Oc2ccc(C)cc2)cc1 | > 92 µM (inactive) | inactive | 1.7% (inactive) | inactive | -0.0057% (inactive) and -10.3% (inactive) | inactive | inactive | 2.39% and -12% | inactive | inactive | 0.798% (inactive) and -5.64% (inactive) | -1% (inactive) and 2.01% (inactive) | 9.44 µM (active) | 13.3 µM (active) |  |  |  |  |  | 
O=c1ccc(=O)[nH][nH]1 | > 92 µM (inactive) |  | 1.49% (inactive) | inactive |  |  |  |  |  | inactive | -0.833% (inactive) and -3.13% (inactive) | -0.7% (inactive) and 1.42% (inactive) |  |  | inactive | inactive | inactive |  |  | 
C/C=C/CC#N | > 92 µM (inactive) | inactive | 0.734% (inactive) |  |  |  |  | -4.54% | inactive |  | -0.715% (inactive) | 1.19% (inactive) | inactive | inactive | inactive | inactive |  | inactive | inactive | 
O=Cc1ccc2c(c1)OCO2 | > 92 µM (inactive) |  | -0.168% (inactive) | inactive | 1.67% (inactive) | inactive | inactive | -1.49% | inactive |  |  | -0.011% (inactive) | inactive | inactive |  | inactive | inactive |  |  | inactive
CCCCC(CC)COC(=O)c1ccc(C(=O)OCC(CC)CCCC)c(C(=O)OCC(CC)CCCC)c1 (centres undefined) | > 92 µM (inactive) | inactive |  | inactive | -5.8% (inactive) | inactive | inactive |  |  |  | -1.5% (inactive) | 1.1% (inactive) |  |  | inactive |  | inactive |  |  | inactive
CC(C)OS(C)(=O)=O | > 92 µM (inactive) | inactive |  |  |  |  | inactive | -20% | inactive |  | -0.853% (inactive) |  | inactive | inactive | inactive | inactive | inactive | inactive | inactive | 
CCCCOC(C)=O | > 92 µM (inactive) | inactive | 1.84% (inactive) | inactive |  |  | inactive | 21.2% | inactive | inactive | -4.75% (inactive) | -1.17% (inactive) | inactive |  | inactive | inactive | inactive | inactive | inactive | inactive
O=Cc1ccc(Cl)cc1Cl | > 92 µM (inactive) | inactive | 8.63% (inactive) |  |  | inactive |  | -26.8% | inactive | inactive | -1.2% (inactive) | 1.15% (inactive) | inactive | inactive | inactive |  | inactive |  |  | 
